# According to PubChem BioAssay (NCATS):
# Several values for one entry are separate records, joined by “and”; a condition that tells them apart may be missing. Identical values can stand only once. A number with no mark means an inactive call. Inconclusive results are not listed. A call without a number means that no potency is given here. Activity calls are given as the source filed them. Unless noted, calls come from the whole dose curve; as a rule, active = well fitted curve in the direction sought with a large enough effect; inconclusive = small, poorly fitted or top-dose-only effect, or another doubt; inactive = no such curve, though single readings can be large; an effect the other way counts as inactive or inconclusive.
# Assays:
# [1] = Cellular Toxicity (caspase-3) HepG2 (AID 654);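 note: cells exposed to compound for 16 hours before reading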
# In short: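 Luminescent Caspase-Glo 3/7 readout after 16 hr compound exposure of human hepatocellular carcinoma HepG2 cells at 37 °C; qHTS concentration-response, normalized DMSO = 0%, 100 uM tamoxifen = 100%; AC50 by standard Hill equation.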
# [2] = Cellular Toxicity (caspase-3) Jurkat (AID 655);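 note: cells exposed to compound for 16 h at 37 °C before reading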
# In short: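 Caspase 3/7 activation is scored as increased luminescence in Jurkat cells cultured with compound for 16 hours in complete medium. AC50 values come from Hill fits of qHTS concentration-response data normalized to DMSO and 100 uM tamoxifen controls.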
# [3] = Cellular Toxicity (caspase-3) HUV-EC-C (AID 656)
# In short: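 Read-out: luminescence proportional to caspase 3/7 activity, measured 20 min after adding Caspase-Glo 3/7 reagent. Cells (HUV-EC-C) had received compound for 16 hr at 37°C. Increases relative to DMSO and 100 uM tamoxifen gave concentration-response AC50 values.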
# [4] = Cellular Toxicity (caspase-3) SHSY5Y (AID 657)
# In short: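 Cells plated and incubated 5 h at 37 °C, dosed over a concentration range, incubated 16 h, then given Caspase-Glo 3/7 reagent for 1 h at room temperature before luminescence reading. Staurosporine (10 uM) defined full stimulation.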
# [5] = Cellular Toxicity (caspase-3) BJ (AID 658); conditions: Potency: caspase-3 activation
# In short: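 Plated BJ cells (1000/well) rested 5 hr, received compound for 16 hr at 37 °C, then Caspase-Glo 3/7 reagent for 1 hr at room temperature before luminescence reading.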
# [6] = Cellular Toxicity (caspase-3) MRC-5 (AID 659); conditions: Potency: caspase-3 activation
# In short: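 Apoptosis readout in MRC-5 cells: luciferase light generated after caspase 3/7 cleaves a peptide-aminoluciferin substrate, measured post 16 hr compound incubation at 37 °C.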
# [7] = Cellular Toxicity (caspase-3) Mesangial (AID 660); conditions: Potency: caspase-3 activation;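 note: cells exposed to compound for 16 h before the caspase read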
# In short: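 Luminescent Caspase-Glo 3/7 readout (aminoluciferin substrate cleavage, 20 min RT) after 16 h compound exposure at 37 °C of normal human mesangial cells. Signal increase normalized between DMSO basal and 100 uM tamoxifen; Hill-equation AC50.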
# [8] = Cellular Toxicity (caspase-3) SK-N-SH (AID 661)
# In short: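 Luminescent Caspase-Glo 3/7 read-out after 16 hr compound exposure of SK-N-SH neuroblastoma cells at 37 °C. Signal increase normalized to DMSO (basal) and 10 uM staurosporine (100%); AC50 from Hill equation fits of qHTS concentration-response data.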
# [9] = Cellular Toxicity (caspase-3) H-4-II-E (AID 663); conditions: H-4-II-E rat hepatoma, scaled: DMSO 0%, 100 µM tamoxifen 100%; at 92.2 µM (top of the series);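 note: cells exposed to compound for 16 hr before readout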
# In short: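 Caspase 3/7 activation measured in H-4-II-E cells in complete culture medium after 16 hr treatment at 37 °C, using luciferase-coupled substrate readout; AC50 values come from Hill-equation fits of normalized concentration-response data.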
# [10] = Cellular Toxicity (caspase-3) Hek293 (AID 664); conditions: HEK293 caspase-3 activation, DMSO = 0%, 100 µM tamoxifen = 100%; at 92.2 µM (top of the series);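 note: cells exposed to compound for 16 h at 37 °C before readout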
# In short: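 Luminescent Caspase-Glo 3/7 readout (aminoluciferin release) in HEK293 cells after 16 h compound treatment, 37 °C. Normalization: DMSO = basal, 100 uM tamoxifen = 100% stimulation. Concentration-response fitted with standard Hill equation for AC50.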
# [11] = Cellular Toxicity (caspase-3) Renal Proximal Tubule (AID 667); conditions: Potency: caspase-3 activation;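 note: cells exposed to compound for 16 hours at 37 °C before detection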
# In short: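 In qHTS format, rat primary proximal tubule cells seeded at 1000 per well are exposed to compounds for 16 hours at 37 °C. An increase in Caspase-Glo 3/7 luminescence indicates caspase activation.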
# [12] = target: Cytochrome P450 3A4 (Homo sapiens) (UniProt P08684); assay: qHTS Assay for Inhibitors and Substrates of Cytochrome P450 3A4 (AID 884); note: nearly all actives have a fitted effect of over 50% in size
# Chain of Cytochrome P450 3A4 (Homo sapiens) (P08684 whole entry, looked up): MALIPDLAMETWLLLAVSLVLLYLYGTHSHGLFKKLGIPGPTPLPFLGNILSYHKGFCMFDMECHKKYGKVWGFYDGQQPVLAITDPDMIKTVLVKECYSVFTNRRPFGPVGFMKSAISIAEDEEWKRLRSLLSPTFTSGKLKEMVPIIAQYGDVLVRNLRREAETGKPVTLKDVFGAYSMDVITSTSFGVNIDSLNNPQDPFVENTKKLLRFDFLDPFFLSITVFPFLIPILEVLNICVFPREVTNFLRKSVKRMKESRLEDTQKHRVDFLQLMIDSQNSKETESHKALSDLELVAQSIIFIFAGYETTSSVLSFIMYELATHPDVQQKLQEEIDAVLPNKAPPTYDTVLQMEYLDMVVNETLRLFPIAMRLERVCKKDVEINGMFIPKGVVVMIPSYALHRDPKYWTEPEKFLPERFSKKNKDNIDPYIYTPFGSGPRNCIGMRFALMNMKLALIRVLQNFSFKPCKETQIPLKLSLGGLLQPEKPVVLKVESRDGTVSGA
# In short: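 Luminescent readout of luciferin produced by CYP3A4 (20 nM) dealkylation of Luciferin-PPXE, 25 uM (its KM). NADPH-driven reaction ran 60 min at RT after 10 min compound preincubation; data scaled to 57 uM ketoconazole as 100% inhibition.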
# [13] = Confirmation and Secondary Assay for Modulators of Hemoglobin Beta Chain Splicing at IVS2 654 locus (AID 910);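 note: per-well total GFP intensity by laser scanning cytometry after 2-day treatment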
# In short: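 HeLa cells stably carrying EGFP interrupted by mutant beta-globin IVS2-654 intron (CMV-driven) were treated with compound for 2 days at 37C; corrected splicing was scored as total peak GFP intensity per well (488 nm excitation, 500-520 nm emission).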
# [14] = target: Guanine nucleotide-binding protein G(i) subunit alpha-1 (Homo sapiens) (UniProt P63096); assay: qHTS Assay for Inhibitors of RGS12 GoLoco Motif Activity (Green Fluorophore) (AID 879);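 note: negative values mean loss of peptide binding seen as reduced polarization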
# Chain of Guanine nucleotide-binding protein G(i) subunit alpha-1 (Homo sapiens) (P63096 whole entry, looked up): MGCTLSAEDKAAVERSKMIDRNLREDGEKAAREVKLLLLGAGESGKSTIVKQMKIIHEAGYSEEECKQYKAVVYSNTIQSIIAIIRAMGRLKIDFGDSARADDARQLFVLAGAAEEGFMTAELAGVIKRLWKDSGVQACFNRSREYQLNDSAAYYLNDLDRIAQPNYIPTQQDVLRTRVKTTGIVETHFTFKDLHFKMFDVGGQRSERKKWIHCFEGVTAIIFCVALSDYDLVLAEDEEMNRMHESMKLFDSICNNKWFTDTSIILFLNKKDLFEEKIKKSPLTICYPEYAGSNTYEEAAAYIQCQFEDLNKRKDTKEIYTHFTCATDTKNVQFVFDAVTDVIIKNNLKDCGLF
# In short: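 A drop in FITC polarization marked displacement of the FITC-tagged RGS12 GoLoco peptide (10 nM) from Gαi1 (50 nM). Compounds were incubated 10 min at room temperature in Tris pH 7.5 buffer containing 150 mM NaCl, 0.1 mM GDP and 0.05% NP40; unlabeled peptide titration served as control.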
# [15] = target: Cytochrome P450 2C9 (Homo sapiens) (UniProt P11712); assay: qHTS Assay for Inhibitors and Substrates of Cytochrome P450 2C9 (AID 883); note: nearly all actives have a fitted effect of over 60% in size
# Chain of Cytochrome P450 2C9 (Homo sapiens) (P11712 whole entry, looked up): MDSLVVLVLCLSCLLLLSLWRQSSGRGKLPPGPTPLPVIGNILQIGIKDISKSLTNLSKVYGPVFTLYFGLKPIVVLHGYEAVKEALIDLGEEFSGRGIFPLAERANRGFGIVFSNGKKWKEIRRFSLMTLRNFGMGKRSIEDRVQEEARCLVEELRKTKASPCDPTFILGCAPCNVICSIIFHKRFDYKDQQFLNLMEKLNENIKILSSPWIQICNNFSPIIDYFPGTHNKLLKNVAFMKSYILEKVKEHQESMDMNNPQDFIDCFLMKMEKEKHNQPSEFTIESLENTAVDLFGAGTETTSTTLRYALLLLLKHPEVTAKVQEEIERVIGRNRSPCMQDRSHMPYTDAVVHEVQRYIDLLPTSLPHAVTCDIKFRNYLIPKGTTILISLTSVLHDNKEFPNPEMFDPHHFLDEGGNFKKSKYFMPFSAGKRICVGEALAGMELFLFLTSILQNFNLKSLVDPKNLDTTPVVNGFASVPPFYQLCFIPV
# In short: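 A luminogenic readout tracked human CYP2C9 (10nM) converting deoxyluciferin (100uM, at KM) in 25mM KPO4 during 60 min at 37C with regenerated NADPH. Values normalized to 57uM sulphaphenazole as complete inhibition.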
# [16] = target: Cytochrome P450 2D6 (Homo sapiens) (UniProt P10635); assay: qHTS Assay for Inhibitors and Substrates of Cytochrome P450 2D6 (AID 891); note: nearly all actives have a fitted effect of over 60% in size; note: potency is the fitted concentration of half-maximal effect
# Chain of Cytochrome P450 2D6 (Homo sapiens) (P10635 whole entry, looked up): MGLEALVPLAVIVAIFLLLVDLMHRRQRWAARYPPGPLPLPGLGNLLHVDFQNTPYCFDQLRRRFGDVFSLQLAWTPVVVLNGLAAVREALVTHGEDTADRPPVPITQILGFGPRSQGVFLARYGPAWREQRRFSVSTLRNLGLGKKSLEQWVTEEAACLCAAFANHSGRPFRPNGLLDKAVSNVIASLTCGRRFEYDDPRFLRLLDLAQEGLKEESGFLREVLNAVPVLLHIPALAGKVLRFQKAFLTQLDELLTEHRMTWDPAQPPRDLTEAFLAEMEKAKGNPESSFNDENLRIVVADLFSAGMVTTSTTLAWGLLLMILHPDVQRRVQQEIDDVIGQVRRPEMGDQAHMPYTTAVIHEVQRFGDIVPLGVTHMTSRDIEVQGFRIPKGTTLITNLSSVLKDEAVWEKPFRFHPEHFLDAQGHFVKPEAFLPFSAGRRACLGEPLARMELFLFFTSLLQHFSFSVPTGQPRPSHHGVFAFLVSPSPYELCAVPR
# In short: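 Luminescent read-out of luciferin formed by 5 nM human CYP2D6 demethylating 30 uM Luciferin-ME EGE (Km level) over 60 min at room temperature after NADPH regeneration addition. Data normalized to full inhibition by 1.43 uM quinidine.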
# [17] = qHTS Assay for Identification of Small Molecule Antagonists for NFkB Signaling Pathway (AID 895; active = well fitted inhibition curve with a large enough effect in the signal ratio, with a control signal flat, not every such curve was filed as active; the % refers to the signal ratio)
# In short: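 NFkB-bla ME-180 cervical carcinoma cells with beta-lactamase reporter under NFkB response element; compounds added, then TNF alpha at 10 pM final (EC50), 5 h at 37 C. LiveBLAzer substrate 2 h, room temperature; emission 460/530 nm at 405 nm excitation.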
# [18] = target: Cytochrome P450 2C19 (Homo sapiens) (UniProt P33261); assay: qHTS Assay for Inhibitors and Substrates of Cytochrome P450 2C19 (AID 899); note: nearly all actives have a fitted effect of over 60% in size
# Chain of Cytochrome P450 2C19 (Homo sapiens) (P33261 whole entry, looked up): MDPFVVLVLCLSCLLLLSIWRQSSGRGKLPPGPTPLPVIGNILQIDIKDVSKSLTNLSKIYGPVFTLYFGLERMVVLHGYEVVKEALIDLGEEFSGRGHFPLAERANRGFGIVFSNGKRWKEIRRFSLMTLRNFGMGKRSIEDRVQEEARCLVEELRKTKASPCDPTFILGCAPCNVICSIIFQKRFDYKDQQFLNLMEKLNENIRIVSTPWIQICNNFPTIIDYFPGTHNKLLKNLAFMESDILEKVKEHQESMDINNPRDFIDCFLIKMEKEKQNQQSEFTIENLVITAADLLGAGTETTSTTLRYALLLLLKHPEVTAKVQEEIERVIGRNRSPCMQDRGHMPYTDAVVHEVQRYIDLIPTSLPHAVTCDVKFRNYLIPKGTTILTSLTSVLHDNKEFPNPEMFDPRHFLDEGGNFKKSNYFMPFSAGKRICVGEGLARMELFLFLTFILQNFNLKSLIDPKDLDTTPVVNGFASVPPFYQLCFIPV
# In short: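 NADPH-dependent conversion of Luciferin-H EGE (10uM, at KM) by 5nM enzyme in 50mM KPO4, 60 min at 37C following 10 min compound preincubation. Stopped with luciferin detection buffer; luminescence read after 20 min.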
# [19] = target: Cytochrome P450 3A4 (Homo sapiens) (UniProt P08684); assay: qHTS Assay for Activators of Cytochrome P450 3A4 (AID 885); note: nearly all actives have a fitted effect of over 65% in size
# In short: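 Activators are scored by enhanced luminescence from CYP3A4 conversion of luciferin-PPXE (25uM, equal to KM) to luciferin, after 60 min at RT with an NADPH-regenerating system.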
structure (smiles),measurement,setting,value
O=C(O)c1cc(=O)[nH]c(=O)[nH]1,Potency,[1],inactive
same,outcome,[2],inactive
same,outcome,[3],inactive
same,Potency,[4],inactive
same,Potency,[5],inactive
same,Potency,[6],inactive
same,Potency,[7],inactive
same,Potency,[8],inactive
same,caspase-3 activation,[9],0.389%
same,caspase-3 activation,[10],-0.467%
same,Potency,[11],inactive
same,outcome,[12],inactive
CCc1cc(C(N)=S)ccn1,Potency,[1],inactive
same,outcome,[2],inactive
same,outcome,[3],inactive
same,Potency,[4],inactive
same,Potency,[5],inactive
same,Potency,[6],inactive
same,Potency,[7],inactive
same,Potency,[8],inactive
same,caspase-3 activation,[9],-1.43%
same,caspase-3 activation,[10],-3.96%
same,Potency,[11],inactive
same,Potency,[13],inactive
CNS(=O)(=O)Cc1ccc2[nH]cc(CCN(C)C)c2c1,outcome,[12],inactive
same,Potency,[13],inactive
NC(=O)c1cccc(N)c1,outcome,[14],inactive
same,outcome,[15],inactive
same,Potency,[16],inactive
same,Potency,[17],inactive
same,Potency,[18],inactive
CC(=O)[C@H]1CC[C@H]2[C@@H]3CCC4=CC(=O)CC[C@]4(C)[C@H]3CC[C@]12C,Potency,[1],inactive
same,outcome,[2],inactive
same,outcome,[3],inactive
same,Potency,[4],inactive
same,Potency,[5],inactive
same,Potency,[6],inactive
same,Potency,[7],inactive
same,Potency,[8],inactive
same,caspase-3 activation,[9],12.7% and 23%
same,caspase-3 activation,[10],154% (active)
same,Potency,[11],inactive
same,outcome,[14],inactive
same,outcome,[12],inactive
CC1=NN(c2ccccc2)C(=O)C1,Potency,[1],inactive
same,outcome,[2],inactive
same,outcome,[3],inactive
same,Potency,[4],inactive
same,Potency,[5],inactive
same,Potency,[6],inactive
same,Potency,[7],inactive
same,Potency,[8],inactive
same,caspase-3 activation,[9],-1.22%
same,caspase-3 activation,[10],1.55%
same,Potency,[11],inactive
same,outcome,[19],inactive
same,Potency,[13],inactive
CCOC(=O)c1ccc(OC(=O)CCCCCN=C(N)N)cc1,outcome,[15],inactive
same,Potency,[16],316 nM (active)
Cc1nnc(NS(=O)(=O)c2ccc(N)cc2)s1,Potency,[1],inactive
same,outcome,[2],inactive
same,outcome,[3],inactive
same,Potency,[4],inactive
same,Potency,[5],inactive
same,Potency,[6],inactive
same,Potency,[7],inactive
same,Potency,[8],inactive
same,caspase-3 activation,[9],-0.129%
same,caspase-3 activation,[10],-0.508%
same,Potency,[11],inactive
same,outcome,[12],inactive
same,Potency,[13],inactive
CC(C)(C)NC(=O)[C@H]1CC[C@H]2[C@@H]3CC[C@H]4NC(=O)C=C[C@]4(C)[C@H]3CC[C@]12C,outcome,[14],inactive
